Sm TGR inh: qHTS Assay for the Inhibitors of Schistosoma Mansoni Peroxiredoxins. hit rate 3% among 360,000. Potency, µM (series often up to 114 µM), hits mostly inhibitors. Schistosoma mansoni thioredoxin glutathione reductase (TGR), Q962Y6. purified TGR, DTNB reduction, TNB absorbance 405 nm. AID 485364, 2010; active = well fitted inhibition curve with a large enough effect; inconclusive = small, poorly fitted or top-dose-only effect; inactive = no such curve, though single readings can be large or run the other way; also: nearly all actives have a fitted effect of over 60% in size
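Kinetic colorimetric format: TGR-catalysed, NADPH-driven DTNB reduction monitored via TNB absorbance. Enzyme dispensed at 20 nM; compound exposure 15 min at room temperature before reaction start.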
FMDV antiviral: High Throughput Screening for Foot and Mouth Disease Virus Antivirals | Potency, µM (series often up to 57.9 µM), hits mostly inhibitors | hit rate 1.2% among 410,000 | AID 1159524, 2015 | FMDV antiviral cell-based qHTS; calls by dose curve; tested in HEK293T cells; also: read-out not given here; nearly all actives have a fitted effect of over 45% in size
CHX counter: Cycloheximide Counterscreen for Small Molecule Inhibitors of Shiga Toxin | cell reporter, cycloheximide protein synthesis inhibition counterscreen | max response, % | hit rate 12% among 300,000 | AID 2314, 2010; in the data active = max response mostly above about 13%, no sharp cut-off; inactive = mostly below about 14%; also: read at 38.3 µM for the half of the compounds with a filed dose
Shiga toxin inh: A qHTS for Small Molecule Inhibitors of Shiga Toxin | Vero cells, Shiga toxin protein synthesis inhibition reporter | inhibition, % at 38.7 µM | hit rate 9.2% among 290,000; in the data active = inhibition mostly above about 28%, no sharp cut-off; inactive = mostly below about 43%
Hits are given with their value; ! = a repeat was not active. A selection: hits, their analogues and other compounds. The true share with any hit is near 12%.

Results for COc1cccc(CC(Cc2nc3ccccc3[nH]2)c2nc3ccccc3[nH]2)c1 (centres undefined) ?
Sm TGR inh: inactive; FMDV antiviral: inactive; CHX counter: 35; Shiga toxin inh: inactive

How did Cc1cc(C(=O)CSc2nc(N)cc(N)n2)c(C)n1-c1cccc(C(F)(F)F)c1 do in these assays?
Sm TGR inh: inactive; FMDV antiviral: inconclusive; CHX counter: inactive; Shiga toxin inh: inactive

Results for CCc1ccc(-n2nc3ccc(NC(=O)c4ccc(C#N)cc4F)cc3n2)cc1 ?
Sm TGR inh: inactive; FMDV antiviral: inactive

How did COc1ccc(C)cc1NC(=O)C(OC(=O)CNC(=O)c1ccc(Br)cc1)c1ccccc1 (centres undefined) do in these assays?
Sm TGR inh: inactive; FMDV antiviral: inactive; CHX counter: 12; Shiga toxin inh: inactive

Results for C/C(=N\NC(=O)c1ccccc1)c1ccc(N2CCCCC2)cc1 ?
Sm TGR inh: inactive; FMDV antiviral: inactive; CHX counter: 48; Shiga toxin inh: 77

Results for Cc1ccc(CNS(=O)(=O)c2ccc(F)c(F)c2)n1C ?
Sm TGR inh: 20µM; FMDV antiviral: inactive; CHX counter: inactive; Shiga toxin inh: inactive

Results for O=C1COc2ccc3ccccc3c21 ?
Sm TGR inh: inactive; FMDV antiviral: inactive; CHX counter: 16; Shiga toxin inh: inactive

How did Cc1ccccc1N1CCN(CCC(=O)Nc2ccc(F)cc2)CC1 do in these assays?
Sm TGR inh: 40µM; FMDV antiviral: inactive; CHX counter: inactive

Results for COc1ccc(C2C3=C(CCCC3=O)N(CC(=O)O)C3=C2C(=O)CCC3)cc1Cl ?
Sm TGR inh: 50µM; FMDV antiviral: inactive; CHX counter: inactive; Shiga toxin inh: inactive

Results for Cc1ccc(Nc2nc(-c3sc(C)nc3C)cs2)cc1 ?
Sm TGR inh: inactive; FMDV antiviral: inactive; CHX counter: 25; Shiga toxin inh: 58

Results for CN(C)c1ccc(-c2nccc(Nc3ccc(F)cc3)n2)cc1 ?
FMDV antiviral: inactive

What do the screens show for `CCc1ccc(NC(=O)c2sc(-n3nc(C)c(Cc4ccc(OC)cc4)c3C)nc2C)cc1`?
Sm TGR inh: inactive; FMDV antiviral: inactive

What do the screens show for `O=S(=O)(Nc1cccc(F)c1)c1ccc2[nH]c3c(c2c1)CCCCC3`?
Sm TGR inh: inactive; FMDV antiviral: inactive

What do the screens show for `Fc1ccccc1/C=N/Nc1ccc(Cl)nn1`?
Sm TGR inh: inactive; FMDV antiviral: inactive; CHX counter: inactive; Shiga toxin inh: 38

How did CC(C)CN1C(=O)c2ccc(C(=O)Nc3ccccn3)cc2C1=O do in these assays?
Sm TGR inh: inactive; FMDV antiviral: inactive; CHX counter: 34; Shiga toxin inh: inactive

How did CC(=O)c1c(C)[nH]c(C(=O)COC(=O)C2CC2)c1C do in these assays?
Sm TGR inh: inactive; FMDV antiviral: inactive; CHX counter: inactive; Shiga toxin inh: inactive

How did CCN(CC)CCCN1C(=O)C(O)=C(C(=O)c2ccc(C)o2)C1c1cccs1 (centres undefined) do in these assays?
Sm TGR inh: 45µM; CHX counter: inactive; Shiga toxin inh: inactive

Results for COc1ccc(Br)cc1/C=C/c1ccc2cccc(O)c2n1 ?
Sm TGR inh: inactive; FMDV antiviral: inactive; CHX counter: inactive; Shiga toxin inh: inactive

What do the screens show for `COc1ccc(CNc2oc(/C=C/c3cc(OC)c(OC)c(OC)c3)nc2C#N)cc1`?
Sm TGR inh: inactive; FMDV antiviral: inactive

Results for CC(C)(C)c1nnc(SCC(=O)c2ccccc2)n(N)c1=O ?
Sm TGR inh: inactive; FMDV antiviral: inactive; CHX counter: 56.8; Shiga toxin inh: 63.5

What do the screens show for `O=[N+]([O-])c1ccc(C2CC(c3ccccc3)=Nc3ccccc3S2)cc1` (centres undefined)?
Sm TGR inh: inactive; FMDV antiviral: inactive; CHX counter: 57; Shiga toxin inh: 67

How did CC(C)(C)OC(=O)N1CCC(c2c(C(=O)N3CCCCC3)cnn2-c2ccccc2Cl)CC1 do in these assays?
Sm TGR inh: inactive; FMDV antiviral: inactive

What do the screens show for `Cc1nc2ccccc2c2oc(C(=O)N3CCCC(C)C3)cc12` (centres undefined)?
Sm TGR inh: inactive; FMDV antiviral: inactive; CHX counter: 15; Shiga toxin inh: inactive

Results for Cc1nc(Cl)sc1C(=O)Nc1ccc(Cl)cc1 ?
Sm TGR inh: inactive; FMDV antiviral: inactive; CHX counter: 25; Shiga toxin inh: 71

Results for Cc1ccccc1C(=O)NCc1nc2cccnc2n1Cc1ccccc1 ?
Sm TGR inh: inactive; FMDV antiviral: inactive

Results for c1ccc(-c2cc(-c3nc(-c4cccnc4)no3)c3ccccc3n2)cc1 ?
Sm TGR inh: inactive; CHX counter: inactive; Shiga toxin inh: inactive

What do the screens show for `Cc1nc(C)c(C(=O)Nc2cccc(F)c2)s1`?
Sm TGR inh: inactive; FMDV antiviral: inactive; CHX counter: 19; Shiga toxin inh: 35

Results for Cc1ccc(S(=O)(=O)c2ncccc2[N+](=O)[O-])cc1 ?
Sm TGR inh: 0.35µM; FMDV antiviral: 20µM; CHX counter: inactive; Shiga toxin inh: inactive

What do the screens show for `C/C(CC(=O)Nc1ccc(C)c(Cl)c1)=N\NC(=O)Cc1cccs1`?
Sm TGR inh: inactive; FMDV antiviral: inactive; CHX counter: 17; Shiga toxin inh: inactive

How did O=c1c2ccccc2nc2c3ccccc3c(Cl)nn12 do in these assays?
Sm TGR inh: inactive; CHX counter: inactive; Shiga toxin inh: inactive

What do the screens show for `NC(=O)COc1ccc2oc(-c3ccccc3)cc(=O)c2c1`?
Sm TGR inh: inactive; FMDV antiviral: inactive; CHX counter: 27; Shiga toxin inh: 69

Results for O=C(CCCOc1ccccc1)N1CCN(c2ccccn2)CC1 ?
Sm TGR inh: inactive; FMDV antiviral: inactive; CHX counter: 26.8; Shiga toxin inh: 114.9

Results for COc1ccc(CCCNC(=O)C2Cc3c(-c4cccc(NC(C)=O)c4)ccnc3O2)cc1 (centres undefined) ?
FMDV antiviral: 35µM

What do the screens show for `O=C(c1ccc2ccccc2c1)N1CCN(Cc2ccccc2)CC1`?
Sm TGR inh: inactive; FMDV antiviral: inactive; CHX counter: 28; Shiga toxin inh: 82

What do the screens show for `Cc1nnc(NC(=O)CSc2nc3ccccc3[nH]2)s1`?
Sm TGR inh: inactive; FMDV antiviral: inactive; CHX counter: 16; Shiga toxin inh: inactive

Results for O=C(NCC1OCCc2ccccc21)c1cc(COc2c(F)cccc2F)on1 (centres undefined) ?
Sm TGR inh: inactive; FMDV antiviral: inactive; CHX counter: 34.6; Shiga toxin inh: 49.3

What do the screens show for `CCOC(=O)c1cc(-c2ccccc2)n(CC(=O)NC2CCC(C)CC2)c1C` (centres undefined)?
Sm TGR inh: inactive; FMDV antiviral: inactive

What do the screens show for `COc1ccc(-c2noc(CSc3nnc(-c4ccncc4)n3-c3ccc(C)c(C)c3)n2)cc1`?
Sm TGR inh: inactive; FMDV antiviral: inactive

Results for CCOC(=O)CCCCC(=O)c1[nH]c(=O)[nH]c1C[n+]1ccccc1 ?
Sm TGR inh: 6.3µM; CHX counter: inactive; Shiga toxin inh: inactive

Results for Cc1ccc(CNC(=O)CSc2nc3c(sc4ccccc43)c(=O)n2CCCC(=O)NCCO)cc1 ?
Sm TGR inh: inactive; FMDV antiviral: inactive

How did CCN1CCN(CC(=O)Nc2ccc(OC(F)(F)F)cc2)CC1 do in these assays?
Sm TGR inh: inactive; FMDV antiviral: inactive; CHX counter: inactive; Shiga toxin inh: inactive

Source: PubChem BioAssay
